Among all 220,000 compounds or so, about 1,500 (0.68%) were called active. The sample holds actives, similar compounds and a random draw of the others, so the mix is not that of the screen. A number with no mark means an inactive call.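 Rule for the calls: active = Hck-Nef kinase inhibition above about 50% (limit read from the data); inactive = inhibition below that limit.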

This passage reports inhibition results from PubChem BioAssay AID463187 (University of Pittsburgh Molecular Library Screening Center, 2010).

For the experiment, the target named is Tyrosine-protein kinase HCK (Homo sapiens) (UniProt P08631). Kind of experiment: inhibitors of Nef-activated human Hck kinase, primary screen, biochemical, Z-Lyte FRET, 384-well, Hck-YEEI (AID 463187).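 Note: 0% = DMSO with Hck plus Nef and 100% = Hck alone without Nef.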 As to conditions: Recombinant Hck-YEEI plus Nef, Z-Lyte FRET kinase assay; at 20 µM; active compounds read high.
Tyrosine-protein kinase HCK (Homo sapiens), sequence (P08631 whole entry, looked up): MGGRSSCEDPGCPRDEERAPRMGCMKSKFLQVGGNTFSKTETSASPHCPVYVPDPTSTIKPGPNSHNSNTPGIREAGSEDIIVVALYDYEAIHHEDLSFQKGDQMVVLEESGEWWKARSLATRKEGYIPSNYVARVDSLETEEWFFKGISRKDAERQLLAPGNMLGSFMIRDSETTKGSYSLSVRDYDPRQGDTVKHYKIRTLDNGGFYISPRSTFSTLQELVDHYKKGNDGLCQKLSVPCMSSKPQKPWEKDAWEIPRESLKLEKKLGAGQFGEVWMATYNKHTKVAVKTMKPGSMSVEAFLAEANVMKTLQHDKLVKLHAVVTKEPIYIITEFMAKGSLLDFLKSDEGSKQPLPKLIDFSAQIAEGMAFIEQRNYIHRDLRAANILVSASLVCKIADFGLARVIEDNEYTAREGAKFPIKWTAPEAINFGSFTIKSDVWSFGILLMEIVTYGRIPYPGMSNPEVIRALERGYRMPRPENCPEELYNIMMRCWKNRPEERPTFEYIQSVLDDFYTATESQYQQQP
Usually inhibition stands for the relative decrease from the control value, in per cent. Take `CCc1nnc(NC(=O)CSc2nc(SC)ns2)s1`: the inhibition was 8.82%.

With `CCN(CC)CCn1c(N)c(S(=O)(=O)c2ccccc2)c2nc3ccccc3nc21`, the inhibition was 11.1%.

As for `O=C(CN1CCN(c2ccc(O)cc2)CC1)Nc1cc(S(=O)(=O)N2CCOCC2)ccc1Cl`, the inhibition is 12.6%.

For `Cc1ncc(CC(=O)n2cc(C(=O)c3cc(Cl)ccc3O)cn2)s1`, the inhibition was 78.7% (active).

As for `CCOC(=O)COc1cc(O)c2c(=O)cc(-c3ccccc3)oc2c1`, the inhibition is 20.1%.

In the case of `Cc1ccc2cc(CCNC(=O)c3ccc4c(c3)OCO4)c(=O)[nH]c2c1`, the inhibition was 0.571%.

On to `COc1ccc(C(=O)Nc2ccc(S(=O)(=O)Nc3onc(C)c3C)cc2)cc1OC`, for which the inhibition is 2.01%.

Regarding `Cc1cccc(-[n+]2c(-c3cccc(Br)c3)[nH]c3nc4ccccc4nc32)c1`, the inhibition is 50.4% (active).

On to `COC(=O)CCCC1=CC2=CC(=O)C(C)(OC(=O)c3cccs3)C(=O)C2=CN1CC(C)C` (stereo not drawn), for which the inhibition was 23.4%.

Consider `CCOc1ccccc1NC(=O)c1cc(S(=O)(=O)N2CCC3(CC2)OCCO3)ccc1F`, for which the inhibition is 2.23%.

Turning to `CCCc1nc2ccccc2c(C(=O)OCC(=O)c2ccc3c(c2)NC(=O)CO3)c1CC`, the inhibition is -1.08%.

For the compound `CCOC(=O)CSc1nc2ccc(C)cc2[nH]1`, the inhibition is 10.3%.

Take `CSCC[C@H](NC(=O)CCCn1nnc2ccccc2c1=O)C(=O)O`: the inhibition was 4.6%.

In the case of `CCN(CC)c1ccc2cc(C(=O)O)c(=O)oc2c1`, the inhibition was 179% (active).

With `CN(C)C(=O)c1nc2ccc(Cl)cn2c1CN1CCN(c2ncccn2)CC1`, the inhibition is 16.5%.

For the compound `C=C(C)COc1ccc(-c2n[nH]c(C)c2-c2ccccc2OC)c(O)c1`, the inhibition was 12.1%.

As to `CCOC(=O)N/N=C/c1cccnc1`, the inhibition was -26.2%.

As to `CS(=O)(=O)N(CC(O)Cn1c2ccccc2c2ccccc21)c1cccc2ccccc12` (stereo not drawn), the inhibition was 0.481%.

On to `CC1(C)CC(=O)C(C2c3ccccc3S(=O)(=O)c3ccccc32)C(=O)C1`, for which the inhibition was 2.74%.

Regarding `O=C1Oc2ccccc2C(=O)/C1=C/c1ccccc1O`, the inhibition is 80.6% (active).

For `O=C(NNC(=O)c1csc(-c2cccnc2)n1)Nc1ccc(Cl)cc1`, the inhibition is 52.2% (active).

Regarding `Cc1cc(C)c2c(n1)nn1c(-n3ccnc3)cc(C)nc21`, the inhibition is 5.47%.

In the case of `O=C(NCc1ccccc1)C1CCCN(S(=O)(=O)c2cccs2)C1` (stereo not drawn), the inhibition is -1.98%.

As to `CCCC(=O)Nc1nc2ccc(NC(=O)c3c(F)c(F)c(OC)c(F)c3F)cc2s1`, the inhibition was 13.4%.

As for `COc1ccc(N2CCN(c3ccc([N+](=O)[O-])cc3Cl)CC2)cc1`, the inhibition was 9.48%.

With `FC(F)(F)c1ccc(CN2C[C@@H]3C(c4ccccc4)C4(c5ccccc5)CC3(C4)[C@H]2c2ccccc2)cc1` (stereo partly drawn), the inhibition is 17.4%.

Take `COc1cccc(Nc2nnc(SCC(=O)N3CC(=O)Nc4ccccc43)s2)c1`: the inhibition was 36.9%.

With `COc1ccc(-c2cc(C(=O)NCCCn3ccnc3)no2)cc1`, the inhibition is -9.96%.
